PubChem BioAssay (NCATS)
Unmarked numbers belong to inactive results. Inconclusive results are not listed. Calls of active or inactive are those of the source. Unless noted, the call rests on the fitted dose curve; in most records, active means well fitted curve in either direction with a large enough effect (not every such curve was filed as active); inconclusive means small, poorly fitted or top-dose-only effect, or another doubt; inactive means flat fitted curve, though single readings scatter.

target: Lysosomal acid glucosylceramidase (Homo sapiens) (UniProt P04062); test: Glucocerebrosidase-p2 (AID 348; in the data active means potency below about 10 µM; further: potency means the concentration at half of the fitted maximal effect); conditions: purified GBA, blue fluorogenic substrate, 40 min
How it was run: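 Compounds titrated from 0.6 nM upwards against 0.2 nM enzyme in pH 5.9 citric acid/KH2PO4, taurocholate, tween-20; blue fluorogenic substrate 80 uM, 40 min room temperature, stopped and read Ex 365/Em 440 for AC50.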

Sequence of Lysosomal acid glucosylceramidase (Homo sapiens) (P04062 whole entry, looked up): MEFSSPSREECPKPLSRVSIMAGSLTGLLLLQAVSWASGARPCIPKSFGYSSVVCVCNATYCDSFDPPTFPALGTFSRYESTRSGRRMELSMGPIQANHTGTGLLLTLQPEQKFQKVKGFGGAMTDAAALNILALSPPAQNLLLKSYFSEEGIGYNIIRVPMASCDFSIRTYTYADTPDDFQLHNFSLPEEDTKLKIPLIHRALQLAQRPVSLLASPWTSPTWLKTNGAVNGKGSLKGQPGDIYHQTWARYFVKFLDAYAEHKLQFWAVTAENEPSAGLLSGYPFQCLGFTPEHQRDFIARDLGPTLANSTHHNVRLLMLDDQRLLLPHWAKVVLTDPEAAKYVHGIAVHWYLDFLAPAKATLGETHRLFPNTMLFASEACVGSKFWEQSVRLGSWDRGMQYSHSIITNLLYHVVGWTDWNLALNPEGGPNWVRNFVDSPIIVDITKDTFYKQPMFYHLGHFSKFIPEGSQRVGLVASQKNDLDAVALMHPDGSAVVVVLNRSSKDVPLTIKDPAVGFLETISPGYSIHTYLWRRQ

SMILES	Potency [µM]
Cc1ncc(CO)c(CN)c1O	> 11.4
CC(C)=CCC/C(C)=C/CO	> 11.4
O=S1(=O)OC(c2ccc(O)cc2)(c2ccc(O)cc2)c2ccccc21	> 11.4
NS(=O)(=O)c1ccc(C(=O)O)cc1	> 11.4

test system: not listed separately; test: AP1 Signaling Pathway (AID 357); conditions: ME-180 (cervical carcinoma) AP-1-bla reporter, EGF-induced, beta-lactamase ratio, 5 h; series mostly up to 17.2 µM; activity change, negative = inhibition: at the top concentration;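 further: ME-180 reporter cells stimulated with EGF at its EC50 level; on the % scale 0 is the no-effect control and ±100 the full control effect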
How it was run: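 A ratiometric CCF4 readout (405 nm excitation; 460 and 530 nm emission) quantified AP-1-driven beta-lactamase in ME-180 cells after 5 h with compound and EC50 EGF; AC50 values were derived for activators and inhibitors.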

SMILES	activity change, negative = inhibition	outcome
Cc1c(NC(C)C)c(=O)n(-c2ccccc2)n1C	4.19%	
NCc1ccc(S(N)(=O)=O)cc1		inactive
Cc1ncc(CO)c(CN)c1O	-7.88% [at 7.69 µM]	
CCCCC1(COC(=O)CCC(=O)O)C(=O)N(c2ccccc2)N(c2ccccc2)C1=O	7.24%	
CCc1cccc(CC)c1NC(=O)CN(CC(=O)O)CC(=O)O	4%	
NC(=O)CC[C@@H](N)C(=O)O	-11.6% [at 38 µM]	
CN/C(=C\[N+](=O)[O-])NCCSCc1csc(CN(C)C)n1	-2.52%	
C[C@@H]1CCC[C@H](C)N1	7.18%	
O=C(O)c1ccccc1OP(=O)(O)O	0.618%	
CCN(CC)CCOC(=O)C(c1ccccc1)c1ccccc1		inactive
Cn1c(=O)c2c(ncn2CCO)n(C)c1=O		inactive
CC(C)=CCC/C(C)=C/CO	6.89% [at 7.69 µM]	
O=C(Cn1ccnc1[N+](=O)[O-])NCCO	-4.3%	
CCOC(=O)[C@H](CCc1ccccc1)N[C@@H](C)C(=O)N1CCC[C@H]1C(=O)O		inactive
Cc1cccc(Nc2ccccc2C(=O)O)c1C	5.13%	
O=C(O)COC(=O)Cc1ccccc1Nc1c(Cl)cccc1Cl	-8.26%	
Cc1c(NC(=O)c2cccnc2)c(=O)n(-c2ccccc2)n1C	6.04%	

SMILES	activity change, negative = inhibition	outcome
CC1(C)S[C@@H]2[C@H](NC(=O)C(C(=O)O)c3ccccc3)C(=O)N2[C@H]1C(=O)O (some centres not stated)	6.45%	
Cc1cc(NC(=O)C2=C(O)c3ccccc3S(=O)(=O)N2C)no1		inactive
O=C(O)c1ccccc1C(=O)Nc1ccc(S(=O)(=O)Nc2nccs2)cc1	0.848%	
CCCNC(C)(C)COC(=O)c1ccccc1	-0.479%	
O=S1(=O)OC(c2ccc(O)cc2)(c2ccc(O)cc2)c2ccccc21	-3.53% [at 7.69 µM]	
COc1ccc2cc(CCC(C)=O)ccc2c1	-19.8%	
CC(=O)SC[C@@H](Cc1ccccc1)C(=O)NCC(=O)OCc1ccccc1	19.4%	
CCCCOC(=O)c1ccc(N)cc1	-11.9%	
Cn1c([N+](=O)[O-])cnc1COC(N)=O		inactive
NS(=O)(=O)c1ccc(C(=O)O)cc1		inactive
Nc1ccc(S(=O)(=O)c2ccc(N)cc2)cc1		inactive
CCN(CC)CCc1nc(-c2ccccc2)no1	-12.7%	
NC(N)=NS(=O)(=O)c1ccc(N)cc1		inactive
CC(=O)NS(=O)(=O)c1ccc(N)cc1		inactive
CC[N+](CC)(CC(=O)Nc1c(C)cccc1C)Cc1ccccc1	3.94%	
Cc1cc(C)nc(NS(=O)(=O)c2ccc(N)cc2)n1		inactive
